Laboratory results published in PubChem BioAssay (NCI).
This is part of a sample that, as a whole, favours compounds with a hit. Of some 83,000 tested, about 20% had one in any assay.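 Note: values are percent growth. 100 is the growth of untreated cells, values between 100 and 0 indicate rising inhibition; between -100 and 0 indicates cell death.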 Calls of active or inactive are those of the source. The calls were made as follows: active = growth percent below 10; inactive = the rest.

Tested on: HL-60(TB) leukemia
Test: NCI-60 one-dose screen, 48 h (100 = growth as untreated, 0 = no growth, -100 = all killed)
Conditions: 10 µM unless noted

| Compound | growth |
| --- | --- |
| C=C(C)[C@@H]1CC[C@]2(C(=O)O)CC[C@]3(C)[C@H](CC[C@@H]4[C@@]5(C)CCC(NC(=O)c6cccc(OC(C)=O)c6OC(C)=O)C(C)(C)[C@@H]5CC[C@]43C)[C@@H]12 (stereo partly specified) | -13.1% (active) |
| CC(=O)C1Cc2ccccc2C1=O (stereo unspecified) | 97.4% (inactive) |
| O=C1C(=O)c2cccnc2-c2ncccc21 | -21% (active) |
| OCCN1CCCCCCC1 | 102% (inactive) |
| O=c1oc2ccc(F)cc2c(=O)n1-c1ccc(F)cc1F | 16.7% (inactive) |
| COC(=O)C1(C)COP(=O)(NC23CC4CC(CC(C4)C2)C3)OC1 (stereo unspecified) | 119% (inactive) |
| COc1cc2c(c(OC)c1OC)CCc1cnoc1-2 | 114% (inactive) |
| Oc1ccc(N=Cc2ccccc2)cc1 | 0.519% (active) |
| N=C(N)c1ccc(-c2ccc(-c3cc(Cl)cc(Cl)c3)s2)nc1 | -7.02% (active) |
| COc1ccc2c(OCc3nnc4ccc(-c5ccccc5)nn34)ccnc2c1 | 106% [2.5 µM] (inactive) |
| COc1cc(C=O)ccc1Oc1ccc([N+](=O)[O-])cc1[N+](=O)[O-] | 95.1% (inactive) |
| Clc1ccc(N2N=C(c3cccc(Nc4ccncc4)c3)CC2c2ccccc2)cc1 (stereo unspecified) | 85.4% (inactive) |
| CSc1nc2c(c(=O)n1C)CN(Cc1ccccc1)C(=O)CN2 | 84.9% (inactive) |
| COc1cc2c(cc1OC)-c1ccc3cc4c(cc3c1N(CCCN(C)C)C2)OCO4 | 30.4% (inactive) |
| Cc1csc(Nc2nc(-c3cccc(Cl)c3)nc(C(Cl)(Cl)Cl)n2)n1 | -10.2% (active) |
| c1ccc(Cn2cc3c(c2-c2ccccc2)CCc2cnoc2-3)cc1 | 35.6% (inactive) |
